# From PubChem BioAssay AID504911 (Southern Research Specialized Biocontainment Screening …, 2011)
# Entries with a potency or affinity are not part of this list. Unmarked numbers belong to inactive results. How the calls were made is not given here.
# Assay: THP-1 cell cytotoxicity, cytotoxicity control, set 4 (AID 504911)
# Settings: THP-1 cytotoxicity; series mostly up to 100 µM; viability: at the top concentration
row,Compound,viability [%]
1,Cc1cnc(SCC(=O)NC2CCCCC2)[nH]c1=O,111
2,CCOC(=O)CSc1nc(C)c(C)c(=O)[nH]1,92.5
3,COc1ccc(NC(=O)CSc2nc3ccccc3c(=O)[nH]2)cc1,111
4,Cc1nc(SCC(=O)NCCC(C)C)[nH]c(=O)c1C,97
5,CC1CCN(C(=O)CSc2nc3ccccc3c(=O)[nH]2)CC1,99.6
6,O=C(CSc1nc2ccccc2c(=O)[nH]1)NC1CCCCC1,113
7,CCC(Sc1nc2ccccc2c(=O)[nH]1)C(=O)NC1CCCCC1 (stereo unspecified),102
8,CCC(Sc1nc2c(c(=O)[nH]1)CCC2)C(=O)Nc1cccc(OC)c1 (stereo unspecified),90.2
9,Cc1cc(=O)[nH]c(=S)[nH]1,91.6
10,CCC(Sc1nc2ccccc2c(=O)[nH]1)C(=O)Nc1cccc(OC)c1 (stereo unspecified),91.9
11,Cc1ccc(NC(=O)COC(=O)CCc2c[nH]c3ccccc23)cc1[N+](=O)[O-],113
12,CN[C@@H]1[C@H](O[C@H]2[C@H](O[C@H]3[C@H](O)[C@@H](O)[C@H](N=C(N)N)[C@@H](O)[C@@H]3N=C(N)N)O[C@@H](C)[C@]2(O)C=O)O[C@@H](CO)[C@H](O)[C@H]1O,115
13,Cc1nc(SCC(N)=O)[nH]c(=O)c1C,110
14,Cc1nc(SCC(=O)NC2CCCCC2)[nH]c(=O)c1C,98.9
15,CN1CCC(NC(=O)CSc2nc3ccccc3c(=O)[nH]2)CC1,117
16,NC[C@H]1O[C@H](O[C@H]2[C@H](O)[C@@H](O[C@H]3O[C@H](CO)[C@@H](O)[C@H](N)[C@H]3O)[C@H](N)C[C@@H]2N)[C@H](O)[C@@H](O)[C@@H]1O,108
